Compound activity: PubChem, National Center for Advancing Translational Sciences (NCATS)
D2 PAM-1 = D2 dopamine receptor (human) potentiation | P14416 | HEK293 T-REx D2, calcium flux, EC20 dopamine potentiation | potentiation, % at 10 µM | 0.34% of 340,000 active;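 active means potentiation over 3 SD above the plate norm, cut at about 30% in these data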; further: 0% is about no effect
Target sequence (P14416 whole entry, looked up): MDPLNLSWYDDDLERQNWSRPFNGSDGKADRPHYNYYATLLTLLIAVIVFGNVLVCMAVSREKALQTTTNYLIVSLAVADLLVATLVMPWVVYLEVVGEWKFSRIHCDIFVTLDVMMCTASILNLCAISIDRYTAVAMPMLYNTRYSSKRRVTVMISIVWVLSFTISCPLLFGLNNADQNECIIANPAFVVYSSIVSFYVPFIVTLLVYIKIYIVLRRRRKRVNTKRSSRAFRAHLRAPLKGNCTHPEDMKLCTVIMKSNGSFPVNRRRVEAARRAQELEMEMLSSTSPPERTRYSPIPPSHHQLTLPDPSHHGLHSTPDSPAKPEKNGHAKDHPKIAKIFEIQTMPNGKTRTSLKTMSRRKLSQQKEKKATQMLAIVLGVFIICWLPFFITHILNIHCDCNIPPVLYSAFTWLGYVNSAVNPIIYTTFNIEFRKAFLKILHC
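Primary screen. Calcium kinetics in induced HEK293 T-REx D2 cells: compound pre-addition 180 s, EC20 dopamine, 180 s more.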
D2 ag-1 = human D2 receptor agonism in beta-arrestin assay; P14416; DiscoveRx PathHunter D2 beta-arrestin, luminescence, 90 min; 100% = 57 uM dopamine signal; activation, % (no concentration beside the values); 0.084% of 360,000 active; in the data active means activation above about 40%; inconclusive means between about 15% and that limit
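DiscoveRx PathHunter D2 beta-arrestin cells (2,100/well) attached overnight, then compound-stimulated 90 min at 37 C in HBSS/10 mM HEPES/0.1% Tween-20 buffer; beta-galactosidase complementation read by luminescence after 1 h at ambient temperature. Dopamine 57 uM final (EC100) as control.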
D2 antag = antagonizes the human D2 dopamine receptor | inhibition, % at 10 µM | HEK293 TREx D2 cells, calcium flux, dopamine EC80 | AID 485344 | P14416 | 2% of 340,000 active; in the data active means inhibition above about 30%; inactive means below that, where a call was filed; further: 0% is about no effect
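Cells plated overnight at 30 C with tetracycline; no-wash calcium dye, 30–90 min RT; 10 s baseline; compound pinned; 180 s read; EC80 dopamine added; another 180 s read.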
LDHA inh = inhibitors of human lactate dehydrogenase A; P00338; purified LDHA, NADH/diaphorase-resazurin fluorescence; hits give low values; activity change, % (values are at about 110 or 230 µM); 0.15% of 480,000 active; in the data active means activity change below about -30%; inconclusive means mostly about -25% to -30%;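 further: plate controls were DMSO wells for no effect and wells without enzyme for full effect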
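Human LDH5 (2 nM) was incubated with 0.06 mM NADH and 0.2 mM pyruvate for 5 min at room temperature in Tris pH 7.4. Remaining NADH was coupled through diaphorase/resazurin, and resorufin fluorescence was read at 0 and 20 min.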
D2 ag-2 = activates the human D2 dopamine receptor. 0.53% of 340,000 active. activation, % at 2 µM. HEK293 T-REx D2 cells, calcium flux agonist mode. P14416;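 active means activation over 3 SD above normal in the single-dose calcium agonist read, cut at about 30% in these data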; further: 0% is about no effect
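HEK293 Trex D2 cells, tetracycline-induced, o/n 30 C 5% CO2; no-wash Ca dye, RT 30–90 min; 10-cycle baseline, 23 nl cpd added, kinetic Ca read 180 s; agonist hits = positive Ca response.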
D2 PAM-2 = human D2 receptor positive allosteric modulation | DiscoveRx D2 beta-arrestin cells, luminescence, 90 min; 100% = 57 uM dopamine signal | potentiation, % (no concentration beside the values) | 0.23% of 360,000 active | AID 624464; in the data active means potentiation above about 50%; inconclusive means mostly about 30% to 49%
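PathHunter beta-arrestin assay in DiscoveRx D2 cells. Compounds were added with an EC20 of dopamine (50 nM final) for 90 min at 37 deg C. Luminescence was read 1 h after detection reagent, with 57 uM dopamine as the EC100 control.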
D3 arrestin ag = activates human D3 dopamine receptor beta-arrestin recruitment. shares compounds with D2 ag-2. DiscoveRx D3 beta-arrestin cells, luminescence, 90 min. Potency, µM (series often up to 76.9 µM), without a hit: at the highest dose activation, most hits filed as activators. 4% of 2,300 active;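 further: potency means the concentration at half of the fitted maximal effect; 100% = dopamine control response; nearly all actives have a fitted effect of over 70% in size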
D2 ag-3 = activates human D2 dopamine receptor in D3 counterscreen; shares compounds with D2 ag-2; DiscoveRx PathHunter D2 beta-arrestin, luminescence, 90 min; response scale: percent relative to full dopamine signal; Potency, µM (series often up to 76.9 µM), for the others: at the top dose activation, usual class: activators; 5.9% of 2,300 active; AID 720507; further: potency means the concentration at half of the fitted maximal effect; % of control where 0% means no effect; nearly all actives have a fitted effect of over 70% in size
An asterisk follows results filed as active; ? = inconclusive; . = not tested or not shown. An excerpt weighted towards active compounds, which were near 2.1% of everything screened. Unless noted, the call rests on the fitted dose curve; in most records, active means well fitted activation curve with a large enough effect; inconclusive means small, poorly fitted or top-dose-only effect; inactive means flat fitted curve, though single readings scatter.

SMILES | D2 PAM-1 | D2 ag-1 | D2 antag | LDHA inh | D2 ag-2 | D2 PAM-2 | D3 arrestin ag | D2 ag-3
Cc1cccc(C)c1N1CCN(CCn2c(=S)[nH]c3ccccc3c2=O)CC1 | -20 | -4 | 71* | -6 | 30 | -3 | -2% | 8%
O=C(Nc1ccc(C(=O)NCCCN2CCN(c3ccc(F)cc3)CC2)cc1)C1=CSCCO1 | -25 | 11 | 69* | 2 | 69* | -52 | -14% | 25%
Cc1ccccc1-c1nc2cc(NC(=O)/C=C/c3ccco3)ccc2o1 | . | . | . | 1 | . | . | . | .
COc1ccc(NC(=O)c2cccc([N+](=O)[O-])c2)cc1 | 20 | -1 | 5 | -8 | -1 | -17 | . | .
COc1ccc(C)cc1NC(=S)N1CCN(c2ccccn2)CC1 | -23 | -1 | -3 | -2 | 57* | 0 | -4% | -1%
O=C(Cn1cnc2sccc2c1=O)N1N=C(c2ccc(Cl)cc2)CC1c1ccco1 (stereo not drawn) | . | . | . | -10 | . | . | . | .
O=C1C(O)=C(c2ccc(Cl)cc2)C(c2ccccc2F)N1Cc1ccccc1 (stereo not drawn) | . | . | . | 8 | . | . | . | .
Cc1ccc(NC(=S)NC2CC3CCC(C2)N3Cc2ccco2)c(C)c1 (stereo not drawn) | -15 | -2 | 4 | -7 | 0 | -24 | . | .
O=C(CN1C(=O)S/C(=C\c2ccc(F)cc2)C1=O)NC1C=CS(=O)(=O)C1 (stereo not drawn) | 0 | -4 | -12 | ? | 0 | -8 | . | .
N/C(=N\OC(=O)c1ccc2c(c1)OCO2)c1ccc([N+](=O)[O-])cc1 | 4 | 4 | 1 | -1 | -1 | 6 | . | .
Cc1cc2nc(COC(=O)c3cccc(NC(=O)c4cccc(Cl)c4)c3C)cc(=O)n2o1 | . | . | . | -2 | . | . | . | .
CC(C(=O)Nc1cccc([N+](=O)[O-])c1)N1CCN(C/C=C/c2ccccc2)CC1 (stereo not drawn) | -30 | 9 | 47* | -3 | 72* | -20 | 26% | ?
Cc1cc(Nc2ccccc2)nc(Nc2ccc(NC(=O)c3ccc(Cl)cc3)cc2)n1 | . | . | . | 0 | . | . | . | .
O=C(CSc1nc2cc(Cl)ccc2c(=O)n1Cc1ccccc1)N1CCCCC1 | . | . | . | -1 | . | . | . | .
CSCC(C)N1CCC(CO)(CCc2ccccc2)CC1 (stereo not drawn) | -8 | -1 | 3 | 2 | 0 | -5 | . | .
CCc1noc(C)c1C(=O)NNC(=O)c1cc(OC)cc(OC)c1 | -8 | 0 | -21 | -3 | 2 | -1 | -3% | -4%
COc1cc2c(cc1OC)C1CC(=O)C(CC(C)C)CN1CC2 (stereo not drawn) | -20 | 7 | 21 | -1 | 48* | -30 | -10% | 13%
COc1ccccc1N1CC(C(=O)Nc2nc(C)cs2)CC1=O (stereo not drawn) | -9 | -3 | 7 | 0 | 0 | -17 | . | .
CCOc1ccc(C2C(C#N)=C(N)Oc3n[nH]c(-c4ccc(F)cc4)c32)cc1OCC (stereo not drawn) | . | . | . | -13 | . | . | . | .
COc1ccccc1-n1c(SCC(=O)NC2CCS(=O)(=O)C2)nc2cc([N+](=O)[O-])ccc21 (stereo not drawn) | -5 | 0 | -18 | -8 | 0 | -1 | . | .
C=C(C)C1CC=C(CN2CCC(C(=O)OCC)CC2)CC1 (stereo not drawn) | -22 | 10 | 72* | -12 | 60* | -4 | -3% | 20%
O=C(CN1C(=O)NC2(CCCC2)C1=O)Nc1nc(-c2ccc(F)cc2)cs1 | 3 | -2 | 13 | -3 | 1 | 1 | -7% | 3%
COc1ccc2[nH]c(=O)c(CN(CCc3ccccc3)Cc3nnnn3CC3CCCO3)cc2c1 (stereo not drawn) | -19 | -1 | -14 | 2 | 28 | -13 | ? | 6%
COc1ccc(-c2nnc(SCc3ccccn3)n2C)cc1 | 1 | -5 | -14 | -1 | -1 | -4 | . | .
O=C(c1ccco1)N1CCN(Cc2ccc(Br)cc2)CC1 | -20 | 58* | 80* | 2 | 79* | ? | ? | 16µM*
SMILES | D2 PAM-1 | D2 ag-1 | D2 antag | LDHA inh | D2 ag-2 | D2 PAM-2 | D3 arrestin ag | D2 ag-3
CSc1cccc(NC(=O)C2CCN(S(=O)(=O)c3cnc[nH]3)CC2)c1 | -6 | -1 | -12 | -8 | 0 | -11 | . | .
CSc1ccccc1NC(=O)C1C2CCC(C2)C1C(=O)O (stereo not drawn) | -3 | -4 | -3 | -5 | 27 | -5 | -11% | -4%
Cc1cc(C)nc(/N=C(\N)Nc2ccc(OCCC(C)C)cc2)n1 | -22 | 3 | 52* | -7 | 83* | -9 | -2% | 27%
CC1CCc2noc(NC(=O)COc3ccc(C(C)C)cc3)c2C1 (stereo not drawn) | . | . | . | 10 | . | . | . | .
CN(C)c1ccc(/C=N/N2CCN(c3ccccn3)CC2)cc1 | -23 | ? | 16 | 0 | 45* | 21 | 8% | 13%
Cc1csc(Sc2ccc([N+](=O)[O-])cc2C(=O)OCC(=O)NC2CCCC(C)C2C)n1 (stereo not drawn) | 14 | -1 | -14 | -15 | -1 | 1 | . | .
O=C(OCC(=O)N1CCNC1=O)c1csc(NCc2ccccc2)n1 | . | . | . | -1 | . | . | . | .
O=C(NC1CCCC1)c1ccc2c(c1)-c1ccccc1C2 | . | . | . | -5 | . | . | . | .
CCCC(=O)N1N=C(c2cccc(NS(=O)(=O)CC)c2)CC1c1ccco1 (stereo not drawn) | . | . | . | 0 | . | . | . | .
CCN(CC)C(=O)COc1ccc(/C=N/NC(=O)c2cc(-c3ccccc3OC)nc3ccccc23)cc1OC | . | 0 | . | -16 | . | -7 | . | .
C/C(=N\NC(=O)c1nnn(-c2nonc2N)c1-c1ccc2c(c1)OCO2)c1cccs1 | 7 | -1 | 37* | -9 | 32* | -5 | -2% | -3%
CCOC(=O)C1CCCN(C2CCN(Cc3nc(-c4ccccc4)no3)CC2)C1 (stereo not drawn) | -23 | 0 | -19 | -4 | 52* | -5 | 12% | 6%
Cc1ccc(S(=O)(=O)N2CCN(C(=O)COC(=O)c3ccc([N+](=O)[O-])o3)CC2)c(C)c1 | -5 | 2 | 13 | -10 | 0 | 6 | 5% | 12%
Cc1c(Cc2ccccc2)c(=O)oc2c(O)c(O)ccc12 | -13 | 10 | 34* | 37 | 54* | 18 | ? | 23%
N#CC1=C(N)OC2=C(C(=O)CC(c3ccccc3)C2)C1c1ccccc1Br (stereo not drawn) | . | . | . | 14 | . | . | . | .
CCc1nc2nc(-c3cccc(OC)c3)cc(=O)n2[nH]1 | . | . | . | 0 | . | . | . | .
COc1cccc(OCC(O)CN2CCN(c3ccc(F)cc3)CC2)c1 (stereo not drawn) | -20 | 1 | 80* | 3 | 34* | -13 | 10% | 3%
NC(=O)c1ccc(NC(=O)CN2CCN(c3ccc(Cl)cc3)CC2)cc1 | 6 | -4 | . | -19 | . | -2 | . | .
